Screening results deposited in PubChem BioAssay by National Center for Advancing Translational Sciences (NCATS).
FLuc modulator = qHTS profiling assay for firefly luciferase inhibitor/activator using purifed enzyme and Km concentrations of substrates (counterscreen for miR-21 project). Luciferin 4-monooxygenase (Photinus pyralis), P08659. purified FLuc, Km substrates, luminescence inhibition. Potency, µM (titrated, usually from 57.5 µM), most hits filed as inhibitors. hit rate 6.9% among 360,000. AID 588342, 2011; note: nearly all actives have a fitted effect of over 55% in size
Target sequence (P08659 whole entry, looked up): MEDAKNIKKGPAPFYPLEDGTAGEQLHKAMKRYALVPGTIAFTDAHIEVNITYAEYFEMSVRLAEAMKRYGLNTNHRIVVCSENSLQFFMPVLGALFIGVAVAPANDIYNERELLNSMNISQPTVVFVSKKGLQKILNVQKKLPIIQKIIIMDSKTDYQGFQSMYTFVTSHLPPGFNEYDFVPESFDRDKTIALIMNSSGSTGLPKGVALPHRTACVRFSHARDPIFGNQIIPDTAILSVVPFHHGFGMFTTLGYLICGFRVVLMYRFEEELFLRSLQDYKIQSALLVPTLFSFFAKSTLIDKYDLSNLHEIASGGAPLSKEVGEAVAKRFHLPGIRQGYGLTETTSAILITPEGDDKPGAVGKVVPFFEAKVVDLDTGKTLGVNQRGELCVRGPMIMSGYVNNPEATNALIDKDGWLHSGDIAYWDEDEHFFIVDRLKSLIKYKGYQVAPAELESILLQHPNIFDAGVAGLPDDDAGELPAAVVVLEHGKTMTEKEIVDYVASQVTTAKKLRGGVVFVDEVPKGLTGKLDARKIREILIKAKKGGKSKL
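Biochemical qHTS of compounds, final roughly 60 µM downward over six points, against 10 nM purified firefly luciferase using Km concentrations of substrates (10 uM D-luciferin, 10 uM ATP) in Tris acetate pH 7.5 buffer; luminescence output.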
Luc counter = Counterscreen for Luciferase (Kinase-Glo TM) Inhibition | Luciferin 4-monooxygenase (Photuris pensylvanica), Q27757 | Kinase-Glo luciferase, ATP luminescence, 8 min | Potency, µM (highest dose often 38.3 µM), most hits filed as inhibitors | hit rate 0.28% among 200,000 | AID 1379, 2008; note: nearly all actives have a fitted effect of over 60% in size
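Compounds were added to a substrate mix at pH 7.2 (50 mM imidazole, 10 uM ATP, within the enzyme's linear range), followed by Kinase-Glo detection reagent; luminescence was measured after 8 minutes at ambient temperature.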
ELG1 genotoxic = qHTS screen for small molecules that induce genotoxicity in human embryonic kidney (HEK293T) cells expressing luciferase-tagged ELG1. hit rate 1.3% among 330,000. HEK293T ELG1-luciferase reporter, luminescence, 16 h. Potency, µM (highest dose often 46 µM), most hits filed as activators; note: nearly all actives have a fitted effect of over 60% in size
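Screening used a luciferase reporter fused to human ELG1 in HEK293T cells. Luminescence was read on a CCD plate imager after 16 hr exposure and 30 min ONE-Glo incubation.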
NPC1 promoter act = qHTS Assay for NPC1 Promoter Activators; hit rate 2.4% among 320,000; Potency, µM (highest dose often 9.22 µM), usual class: activators; AID 485313, 2010; Huh7 NPC1 promoter luciferase reporter, 24 h; note: nearly all actives have a fitted effect of over 60% in size
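Huh7 reporter cells (NPC1 promoter driving luciferase) are dosed with compound for 24 h at 37 °C, 5% CO2; luciferase detection reagent is then added and luminescence measured after 10 min at ambient temperature.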
Rab9 promoter act = qHTS Assay for Rab9 Promoter Activators | Huh7 Rab9 promoter-luciferase reporter, luminescence, 24 h | Potency, µM (series often up to 9.22 µM), hits mostly activators | hit rate 2.8% among 320,000; note: nearly all actives have a fitted effect of over 60% in size
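Steps: seed 1500 Huh7 Rab9-luc cells per well, rest 2 h at 37 °C; add compound in DMSO; incubate 24 h; add luciferase reagent, 10 min ambient; read luminescence.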
SMN2 splice enh = qHTS Assay for Enhancers of SMN2 Splice Variant Expression | hit rate 2.8% among 210,000 | Potency, µM (doses to about 46.1 µM), hits mostly activators | HEK293 SMN2-luciferase splicing reporter, luminescence, 30-36 h; note: nearly all actives have a fitted effect of over 55% in size
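HEK293 cells carry an SMN2 […]–luciferase reporter in which exon 7 inclusion puts luciferase in frame. Cells were plated 10-12 h before compound addition, then incubated 30-36 h at 37C. ONE-Glo luminescence was read; sodium butyrate at 4.5 mM final served as control.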
A number is an active result; n = inactive; u = inconclusive; x = not tested or not shown; [ ] = another dose, or the depositor's remark. Rows were chosen to be rich in hits. Some 7.3% of all compounds tested hit in one or more screens of this group. Calls come from the whole dose curve; as a rule, active = well fitted curve in the direction sought with a large enough effect; inconclusive = small, poorly fitted or top-dose-only effect, or another doubt; inactive = no such curve, though single readings can be large; an effect the other way counts as inactive or inconclusive.

SMILES	FLuc modulator	Luc counter	ELG1 genotoxic	NPC1 promoter act	Rab9 promoter act	SMN2 splice enh
COc1ccc(Nc2nnc(-c3ccc(C)c(S(=O)(=O)N4CCOCC4)c3)c3ccccc23)cc1	u	x	x	x	x	n
Cc1cnc(NC(=O)Cc2ccccc2Cl)s1	n	x	n	n	n	x
CCOc1cc(Br)c(COc2ccc(C)nc2[N+](=O)[O-])cc1OCC	n	x	n	n	n	x
C/C(=N\Nc1nc(C)cc(-c2ccccc2)n1)c1ccc(F)cc1	u	x	n	n	n	x
Cc1cc(Cl)ccc1NC(=S)Nc1ccccn1	n	n	n	u	u	u
CCOC(=O)c1sc(N)c(C(=O)OC)c1C	15µM	n	n	n	n	x
CC(=O)Nc1cccc(NC(=O)Cc2cccs2)c1	n	x	n	n	n	x
Cc1ccc(CC(=O)Nc2c(C(=O)N3CCN(c4ccccc4F)CC3)oc3ccccc23)cc1	n	x	x	x	x	x
COc1ccc(CN(C(=O)c2oc3ccccc3c2C)C2CCS(=O)(=O)C2)cc1OC (centres undefined)	n	n	n	n	n	11.2µM
O=C(COc1ccccc1)Nc1nnc(S(=O)(=O)N2CCCC2)s1	n	x	n	n	n	x
COc1ccc2cc3cc(C(=O)NC4CC4)sc3nc2c1	0.675µM	x	u	0.447µM	0.316µM	x
CCC(=O)Nc1ccc(-c2cc3ccccc3oc2=O)cc1	7.6µM	n	3.7µM	u	u	8.9µM
COc1cc2ccccc2cc1C(=O)Nc1ccc2oc(-c3ccccc3)nc2c1	n	x	x	x	x	n
COc1ccc(NC(=O)C2CCN(S(=O)(=O)c3ccc4c(c3)CCCC(=O)N4)CC2)cc1OC	n	x	x	x	x	x
COc1ccc(Nc2ncccc2C(=O)O)cc1	15µM	n	15µM	u	u	n
COc1ccc(/C=N/NC(=S)Nc2cccc(C(=O)O)c2)cc1	1.7µM	n	n	2µM	1.8µM	13µM
O=C(Nc1cccc(NC(=O)c2ccc(-c3ccc(Br)cc3)o2)c1)c1ccccc1	2.7µM	n	n	n	n	n
COC(=O)c1c(C)nn(-c2ccc(F)cc2)c1-n1cccc1	n	x	x	x	x	n
Cc1cccc(NS(=O)(=O)c2cc(C(=O)O)ccc2Cl)c1	x	n	x	x	x	x
CC(C)(O)[C@@H]1CCC[N+]2(C)CCCC[C@H]12 (some centres undefined)	x	n	x	x	x	n
Cc1ccc(CSc2nc3ccncc3[nH]2)cc1	2.7µM	11µM	u	u	u	7.1µM
CCn1c(-c2cc(-c3cccc(OC)c3)nc3ccccc23)n[nH]c1=S	24µM	n	n	n	n	n
CCOC(=O)Cc1csc(NC(=O)CSc2ncnc3c2cnn3-c2ccc(OC)cc2)n1	8.5µM	n	n	n	n	n
Cc1[nH]n(-c2ccccc2)c(=O)c1N=Nc1ccc(F)cc1	2.7µM	x	u	n	u	x
Cc1ccc(-n2c(SCC(N)=O)nc3c(oc4ccccc43)c2=O)cc1C	n	x	x	x	x	n
SMILES	FLuc modulator	Luc counter	ELG1 genotoxic	NPC1 promoter act	Rab9 promoter act	SMN2 splice enh
O=C(Nc1cccc2ncccc12)c1ccc(-c2ccc(Br)cc2)o1	11µM	n	n	n	n	n
Cc1ccc(-c2cc(C(=O)Nc3nccs3)c3ccccc3n2)o1	11µM	n	n	n	n	n
CC(=O)Nc1ccc(N=Nc2ccccc2)cc1	6µM	n	10µM	2.8µM	2.8µM	10µM
CN=Cc1sc2ccccc2c1O	n	n	n	n	n	n
Cc1cccc(CSCCNC(=O)CN(c2ccccc2)S(=O)(=O)N(C)C)c1	n	x	x	x	x	n
N/N=C1/CC(=O)NC(=O)N1	x	n[7.66 µM]	x	x	x	n[9.22 µM]
O=C(CCCCl)Oc1ccc2cc(-c3ccc4ccccc4n3)c(=O)oc2c1	u	n	u	u	u	12.6µM
COc1ccc(/C=N/Nc2ccccn2)c(OC)c1OC	16.9µM	n	u	u	u	u
N[C@@H](CC1=CS(=O)(=O)c2ccc(Cl)cc21)C(=O)O	x	n[7.66 µM]	x	x	x	n[9.22 µM]
